# TRPV1 PAM: human TRPV1 potentiation | Q8NER1 | TRPV1-expressing cells, Fluo-8 calcium influx, capsaicin EC20 potentiation | potentiation, % at 8.33 µM | 320,000 compounds, 0.02% hits; in the data active means potentiation above about 80%; inconclusive means between about 30% and that limit; further: 0% is about no effect
#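 Fluo-8 calcium influx in TRPV1-expressing cells, kinetic read (ex 480/em 520 nm). Compound added and read 3 min for agonist activity, followed by capsaicin at EC20 final and 2 min further read for enhancement.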
# Anesthetic bind: binds horse apoferritin like a general anesthetic; P02791; apoferritin/1-aminoanthracene competitive binding, fluorescence; Potency, µM (highest dose often 77.5 µM), without a hit: top-dose activity change, negative = displacement, most hits filed as inhibitors; 350,000 compounds, 0.074% hits; AID 485281; further: potency means the concentration at half of the fitted maximal effect; on the % scale 0 is the no-effect control and ±100 the full control effect; nearly all actives have a fitted effect of over 20% in size
#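 Apoferritin-based anesthetic binding model; compound displacement of fluorescent 1-AMA measured as endpoint fluorescence after 10 minutes at room temperature, scaled to free-ligand and complex controls.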
# CBFb-RUNX1 inh: CBF-beta/RUNX1 interaction disruption; Q01196+Q13951; AlphaScreen CBFb-His/RUNX1-biotin binding, biochemical; Potency, µM (top dose mostly 59.8 µM), inactives show at the highest dose activity, negative = inhibition, actives largely listed as inhibitors; 230,000 tested, under 10 active; AID 1477; further: % of control where 0% means no effect
# Target sequence (Q01196 whole entry, looked up): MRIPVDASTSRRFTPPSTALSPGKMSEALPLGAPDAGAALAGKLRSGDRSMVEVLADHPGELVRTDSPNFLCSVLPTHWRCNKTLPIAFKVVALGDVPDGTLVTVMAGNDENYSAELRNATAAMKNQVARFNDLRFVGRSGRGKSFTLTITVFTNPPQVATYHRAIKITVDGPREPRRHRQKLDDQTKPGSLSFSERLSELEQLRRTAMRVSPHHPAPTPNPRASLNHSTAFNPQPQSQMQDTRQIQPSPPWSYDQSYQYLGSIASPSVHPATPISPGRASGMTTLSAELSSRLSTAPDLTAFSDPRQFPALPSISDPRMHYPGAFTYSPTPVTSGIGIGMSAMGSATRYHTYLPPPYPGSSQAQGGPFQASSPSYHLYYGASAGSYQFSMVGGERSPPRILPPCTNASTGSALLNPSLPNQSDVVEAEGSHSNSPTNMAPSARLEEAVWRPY
# Target sequence (Q13951 whole entry, looked up): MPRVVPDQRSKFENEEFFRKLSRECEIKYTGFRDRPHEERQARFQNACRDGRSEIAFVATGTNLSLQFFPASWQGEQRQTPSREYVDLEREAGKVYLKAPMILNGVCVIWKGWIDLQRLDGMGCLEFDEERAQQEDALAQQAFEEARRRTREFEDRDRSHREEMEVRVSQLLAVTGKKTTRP
#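 CBF-beta (His) and RUNX1 (biotin), 30 nM each; 20 min preassociation; + compound, 15 min; + beads 50 ng each (Ni, streptavidin), 90 min; RT; AlphaScreen read.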
# A-T KAP1 phos: potential ataxia-telangiectasia treatment | F2112 A-T fibroblasts, KAP-1 phosphorylation AlphaLISA; neocarzinostatin DNA damage 30 min before lysis | Potency, µM (top dose mostly 57.5 µM), inactives show at the highest dose activation, usual class: activators | 320,000 compounds, 0.19% hits; further: potency means the concentration at half of the fitted maximal effect; % of control where 0% means no effect; nearly all actives have a fitted effect of over 45% in size
#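 ATM-like activity read as KAP-1 phosphorylation via AlphaLISA donor/acceptor antibody pairs after lysis and 6 hr at 25C. Cells were ATM-null patient fibroblasts (F2112, hTERT), dosed 60 min, then exposed to the DSB inducer NCS for 30 min.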
# TRPV1 agonist: human TRPV1 agonism; Q8NER1; TRPV1-expressing cells, Fluo-8 calcium influx, agonist mode; activation, % at 8.33 µM; 320,000 compounds, 0.19% hits; in the data active means activation above about 80%; inconclusive means between about 30% and that limit; further: 0% is about no effect
#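 Cells expressing TRPV1 were dye-loaded with Fluo-8 and read kinetically: 10 s baseline, 3 min after compound (agonist portion), then 2 min after EC20 capsaicin (allosteric enhancer portion). Calcium-bound dye fluorescence at 480/520 nm.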
# * = called active by the depositor; ? = inconclusive; . = no result shown; [ ] = another dose, or the depositor's remark. Only some compounds are listed: those with a hit (about 0.39% of all), similar ones and a draw of the others. Unless noted, the call rests on the fitted dose curve; in most records, active means well fitted curve in the direction sought with a large enough effect; inconclusive means small, poorly fitted or top-dose-only effect, or another doubt; inactive means no such curve, though single readings can be large; an effect the other way counts as inactive or inconclusive.
SMILES,TRPV1 PAM,Anesthetic bind,CBFb-RUNX1 inh,A-T KAP1 phos,TRPV1 agonist
COc1ccc(C(=O)NCC(=O)OCC(=O)c2ccc3c(c2)OCCO3)cc1,-2.0,12.6µM*,17.8%,0.0%,0.8
CC[C@H](C)[C@H](NC(=O)[C@H](CC(=O)O)NC(=O)[C@H](CC(C)C)NC(=O)[C@H](Cc1cnc[nH]1)NC(=O)[C@H](C)NC(=O)[C@H](Cc1ccccc1)NC(=O)[C@H](Cc1ccc(O)cc1)NC(=O)[C@@H](NC(=O)[C@H](C)NC(=O)[C@H](CCC(=O)O)NC(=O)[C@H](CCC(=O)O)NC(=O)[C@H](CC(=O)O)NC(=O)CCC(=O)O)C(C)C)C(=O)N[C@H](C(=O)N[C@@H](Cc1c[nH]c2ccccc12)C(=O)O)[C@@H](C)CC,.,-6.2%,6.2%,.,.
O=C(NC1CCN(Cc2ccc(F)cc2)CC1)c1ccccc1,-0.5,5.2%,.,17.1%,0.9
O=C(NC12CC3CC(CC(C3)C1)C2)c1cccc(OC(F)F)c1,4.8,?,.,3.98µM*,-3.7
CC[C@H](C)[C@H](NC(=O)[C@H](Cc1ccc(O)cc1)NC(=O)[C@H](Cc1cnc[nH]1)NC(=O)[C@H](CCCNC(=N)N)NC(=O)[C@H](CC(C)C)NC(=O)[C@H](C)NC(=O)[C@@H](N)CO)C(=O)N[C@@H](CC(N)=O)C(=O)N[C@@H](CC(C)C)C(=O)N[C@H](C(=O)N[C@H](C(=O)N[C@@H](CCCNC(=N)N)C(=O)N[C@@H](CCC(N)=O)C(=O)N[C@@H](CCCNC(=N)N)C(=O)N[C@@H](Cc1ccc(O)cc1)C(N)=O)[C@@H](C)O)[C@@H](C)CC,.,-3.3%,10.9%,.,.
COc1ccc(C2CC(c3cccs3)=NN2c2ccc(C=O)cc2)cc1 (stereo not drawn),17.4,167.9%,-1.5%,25.1µM*,16.3
Cc1cccn2c(=O)c3cc(C(=O)NCC4CCCO4)c(=N)n(C4CCCCC4)c3nc12 (stereo not drawn),-33.4,67.1%,.,-6.8%,90.6*
C[C@H]1Cc2c(-c3ccccc3)nc3c(c2CO1)CN(C(=O)Nc1cccc(C#N)c1)CC3,.,.,4.3%[13.1 µM],.,.
CCC(=O)N1CCN(c2nc(-c3ccccc3)c3c(c2C#N)CCCC3)CC1,-0.6,-10.8%,22.7%,.,101.8*
Cc1nn(-c2ccc(Cl)c(Cl)c2Cl)c(=O)c2ccccc12,0.3,17.8µM*,3.6%,0.3%,-2.1
COC(=O)[C@H](COC(C)(C)C)NC(=O)O[C@H]1C(=O)c2cc(OC)ccc2O[C@@H]1c1ccc(OC)c(Br)c1,.,.,8.9%,.,.
O=C(Nc1ccccc1)Nc1cccc(NC(=O)Nc2ccccc2)c1F,1.1,33.6%,.,-0.3%,1.5
Cc1ccc(NC(=O)c2ccc3c(c2)OCCO3)cc1C,-30.4,0.8%,.,-0.9%,85.5*
COc1ccc2c(c1)CCc1c(C(=O)N3CCCc4ccccc43)noc1-2,0.6,-10.1%,14.5%,-2.8%,4.6
COc1ccc(CNC(=S)NCc2ccc(F)cc2)cc1OC,-13.0,-2.6%,.,16.1%,?
COC(=O)c1ccc(CN2[C@H](C(=O)OC)C[C@@]3(O)[C@H](O)[C@H](O)[C@H](O)C[C@@H]23)cc1,?,-11.7%,-1.0%,22.6%,-0.2
O=C(c1ccc(F)cc1)C(CN1CCOCC1)c1ccccc1 (stereo not drawn),0.3,?,1.5%,39.8µM*,0.5
CCCn1nc(NC(=O)C2CCCO2)c2cc3cc(C)ccc3nc21 (stereo not drawn),-20.0,190.0%,4.0%,29.1%,?
c1ccc2c(c1)Oc1cccc3cccc-2c13,?,78.7%,?,10µM*,3.6
O=C(COC(=O)Cn1cnc2ccccc2c1=O)Nc1ccc(Cl)c(C(F)(F)F)c1,-7.1,25.1µM*,9.0%,-5.5%,21.8
Cc1ccc(C(C)C)c(OCC(=O)N/N=C/c2ccc(S(=O)(=O)O)o2)c1,29.1,0.6%,5.5%,14.1µM*,-1.1
O=C(Cc1ccc(F)cc1)NCCc1ccc(F)cc1,5.7,-3.7%,-0.4%,.,-6.1
CCN(CC)c1ccc2c(C)cc(=O)oc2c1,-24.2,.,30.8%[21.7 µM],31.6µM*,?
O=C(/C=C/c1ccc(I)cc1)c1ccc(B(O)O)cc1,.,4.5%,.,.,.
CC(N)(C(=O)O)c1ccc(S(=O)(=O)O)cc1 (stereo not drawn),.,17.5%,16.7%,.,.
SMILES,TRPV1 PAM,Anesthetic bind,CBFb-RUNX1 inh,A-T KAP1 phos,TRPV1 agonist
O=C(NCCc1cccs1)C1CC(c2cccc(F)c2)=NO1 (stereo not drawn),-6.4,-16.5%,24.0%,39.8µM*,-0.4
CNC(=O)c1[nH]cnc1C(=O)N[C@@H](C)C(=O)OCc1ccccc1,-7.1,-7.3%,25.6%,44.7µM*,-1.0
c1ccc2c(c1)-c1cccc3c1c-2cc1ccccc13,-5.6,.,?,26.9%,2.6
O=C(O)C1NCCN(C(=O)c2ccc3c(ccc4ccccc43)c2)C1C(=O)O (stereo not drawn),.,-7.0%,1.1%,.,.
COc1ccc(C2=NN(c3ccccc3)C(c3ccc(OC)c(OC)c3)C2)cc1 (stereo not drawn),11.6,-3.5%,.,?,-2.1
O=[N+]([O-])c1ccc(Nc2ccccc2O)c2nonc12,24.4,17.8µM*,.,-5.6%,-0.1
COc1ccc(C(=O)C(CN2CCOCC2)c2ccccc2)cc1 (stereo not drawn),3.7,-20.2%,0.4%,.,0.1
COC(=O)CCCC1=CC2=C(c3ccccc3)C(=O)C(C)(OC(=O)C3CCCC3)C(=O)C2=CN1CCCOC(C)C (stereo not drawn),.,.,-9.2%[13.1 µM],.,.
COc1ccc2nc3c(cc2c1)c(NC(=O)C1CCCO1)nn3CC(C)C (stereo not drawn),.,330.2%,29.5%,35.5µM*,.
COc1ccc(C2c3ccc4ccccc4c3Oc3ncn(CCCO)c(=N)c32)cc1OC (stereo not drawn),4.2,-11.6%,-6.8%,39.8µM*,-0.1
Cc1ccccc1C(=O)Nc1nnc(CC(=O)N/N=C/c2ccco2)s1,1.5,-19.9%,-7.8%,15.8µM*,-0.6
CCN(C(=O)c1cc2c(=O)n3ccccc3nc2n1C)C1CCCCC1,-25.5,525.1%,.,?,?
O=c1c2nc(Br)n([C@@H]3O[C@@H]4CO[P@@](O)(=S)O[C@H]4[C@H]3O)c2nc2[nH]c(-c3ccccc3)cn12,.,0.2%,7.1%,.,.
Clc1ccc(C2=NN(c3ccccc3)C(c3ccco3)C2)cc1 (stereo not drawn),5.8,52.2%,?,25.1µM*,-8.5
CC1=NN(C(C#N)c2ccc(F)cc2)C(C)(C)C1 (stereo not drawn),9.4,-13.3%,11.0%,-0.3%,-0.9
O=C(Nc1cccc([N+](=O)[O-])c1)c1cccc(C(=O)Nc2cccc([N+](=O)[O-])c2)c1,26.0,-9.1%,1.8%,-7.3%,3.1

# Screens deposited in PubChem BioAssay by National Center for Advancing Translational Sciences (NCATS).
